Bioassay records from PubChem BioAssay.
HEK293 viab: cell viability loss counter-screen | 150,000 tested, 0.12% active | HEK-293-SNCA-luc viability, GF-AFC fluorescence, 24 h | Potency, µM (top dose mostly 57.1 µM), most hits filed as cytotoxic; also: nearly all actives have a fitted effect of over 30% in size
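HEK-293-SNCA-luc cells (1500/well) plated 24 h, then exposed 24 h to a dilution series; GF-AFC added 30 min at 37C, fluorescence 405/540 nm; normalised to medium-only and DMSO wells, Hill fit.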
KDM5B inh: inhibitors of human KDM5B histone demethylase | Q9UGL1 | KDM5B demethylase, FDH-coupled NADH fluorescence (FDH is formaldehyde dehydrogenase) | Potency, µM (series often up to 57.7 µM), usual class: inhibitors | 220,000 tested, 2.6% active; also: nearly all actives have a fitted effect of over 70% in size
Target sequence (Q9UGL1 whole entry, looked up): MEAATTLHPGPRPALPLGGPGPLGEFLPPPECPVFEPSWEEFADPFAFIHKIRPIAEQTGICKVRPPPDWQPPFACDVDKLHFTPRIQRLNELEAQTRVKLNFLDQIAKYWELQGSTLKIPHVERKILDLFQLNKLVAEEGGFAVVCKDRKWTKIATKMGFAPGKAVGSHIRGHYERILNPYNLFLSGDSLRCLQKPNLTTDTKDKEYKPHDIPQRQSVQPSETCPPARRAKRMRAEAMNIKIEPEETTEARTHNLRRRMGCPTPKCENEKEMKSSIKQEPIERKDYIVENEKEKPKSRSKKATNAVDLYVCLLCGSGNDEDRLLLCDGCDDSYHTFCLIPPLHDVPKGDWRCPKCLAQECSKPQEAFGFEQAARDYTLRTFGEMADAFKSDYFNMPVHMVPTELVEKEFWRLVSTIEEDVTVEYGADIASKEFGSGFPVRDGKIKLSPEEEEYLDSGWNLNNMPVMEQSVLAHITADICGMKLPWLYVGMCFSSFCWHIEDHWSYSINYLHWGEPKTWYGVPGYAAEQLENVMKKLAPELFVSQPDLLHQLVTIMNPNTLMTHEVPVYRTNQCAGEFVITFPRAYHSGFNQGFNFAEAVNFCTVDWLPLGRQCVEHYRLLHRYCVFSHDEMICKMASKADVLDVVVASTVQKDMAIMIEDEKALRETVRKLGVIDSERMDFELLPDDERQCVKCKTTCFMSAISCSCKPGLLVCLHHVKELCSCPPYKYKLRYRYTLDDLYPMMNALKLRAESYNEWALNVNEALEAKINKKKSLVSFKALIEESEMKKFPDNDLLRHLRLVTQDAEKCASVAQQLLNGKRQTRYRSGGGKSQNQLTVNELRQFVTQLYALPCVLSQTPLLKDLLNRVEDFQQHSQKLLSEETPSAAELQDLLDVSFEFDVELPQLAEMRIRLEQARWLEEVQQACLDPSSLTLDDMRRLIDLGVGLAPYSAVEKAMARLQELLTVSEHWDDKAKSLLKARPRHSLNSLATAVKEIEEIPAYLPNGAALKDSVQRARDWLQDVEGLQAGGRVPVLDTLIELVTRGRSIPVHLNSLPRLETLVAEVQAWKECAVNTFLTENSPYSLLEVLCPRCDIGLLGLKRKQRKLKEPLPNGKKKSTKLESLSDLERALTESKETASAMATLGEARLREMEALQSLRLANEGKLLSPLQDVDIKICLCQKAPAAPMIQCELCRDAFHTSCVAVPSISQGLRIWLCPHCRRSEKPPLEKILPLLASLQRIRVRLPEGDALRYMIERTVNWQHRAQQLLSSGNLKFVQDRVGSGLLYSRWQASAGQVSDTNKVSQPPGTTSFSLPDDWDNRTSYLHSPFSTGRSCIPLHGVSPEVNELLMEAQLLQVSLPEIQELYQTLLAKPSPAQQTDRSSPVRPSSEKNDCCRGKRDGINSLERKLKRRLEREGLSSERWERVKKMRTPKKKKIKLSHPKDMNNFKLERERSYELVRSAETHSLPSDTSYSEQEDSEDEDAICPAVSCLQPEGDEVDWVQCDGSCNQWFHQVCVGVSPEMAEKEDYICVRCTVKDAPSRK
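KDM5BΔAP (200 nM final) in 50 mM HEPES pH 7.5, 0.01% Tween-20 was preincubated 10 min at RT with compound over a concentration range. Substrate mix (H3K4me3 12.5 µM, α-KG 25 µM, Fe²⁺, ascorbate, NAD⁺, FDH) was added, and NADH fluorescence change over 30 min gave dose-response curves.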
SNCA expr inhib: reduces expression of the alpha-synuclein gene | HEK-293 SNCA-luciferase knock-in, luminescence, 24 h | Potency, µM (series often up to 57.2 µM), actives largely listed as inhibitors | 140,000 tested, 0.17% active | AID 1671194; also: nearly all actives have a fitted effect of over 45% in size
IP6K1 inhibitor: blocks human inositol hexakisphosphate kinase 1; AID 1645851; IP6K1 kinase, ADP-Glo luminescence, 2 h; stronger effect = lower value; 140,000 tested, 0.81% active; activity change, % (series mostly up to about 58 µM); in the data active = activity change below about -25%
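ADP-Glo luminescence measures ADP made by human IP6K1 during a 2 h RT reaction with ATP/IP6 (mix at 1.3 mM/130 uM); top library doses 57.5 and 19.1 uM final.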
Numbers stand for hits; [ ] = remark or other dose. In the library only some 2.8% were active in any assay of this set; here they are far more common. Unless noted, calls follow the shape of the dose curve; as a rule, active = well fitted curve in the direction sought with a large enough effect; inconclusive = small, poorly fitted or top-dose-only effect, or another doubt; inactive = no such curve, though single readings can be large; an effect the other way counts as inactive or inconclusive.

Results for CN(C)C[C@@H]1CN(Cc2cccnc2)C[C@H]1NC(=O)c1cc2ccccc2[nH]1 ?
HEK293 viab: inactive; KDM5B inh: 28.2µM; SNCA expr inhib: inactive; IP6K1 inhibitor: inactive

Results for CC(C)c1ccc(CC(=O)N2CCCc3ncc(C(=O)Nc4cccnc4)cc32)cc1 ?
HEK293 viab: inconclusive; KDM5B inh: inconclusive; SNCA expr inhib: 1µM; IP6K1 inhibitor: inactive

What do the screens show for `CCC(CC)C(CNC(=O)c1n[nH]c(=O)c2ccccc12)N1CCOCC1` (stereo not drawn)?
KDM5B inh: inactive

Results for COc1ccccc1NC(=O)c1cc2c(N3CCSCC3)nc(C)cn2n1 ?
HEK293 viab: inactive; KDM5B inh: 28µM; SNCA expr inhib: inactive; IP6K1 inhibitor: inactive

How did O=C(O)CCC(=O)N1Cc2ccccc2CC2(CCCCN2CCc2ccccc2)C1 (stereo not drawn) do in these assays?
HEK293 viab: inactive; KDM5B inh: active; SNCA expr inhib: inactive; IP6K1 inhibitor: inactive

How did Cc1ccc(C(=O)Nc2cccc(-c3nc4ccccc4s3)c2C)cc1 do in these assays?
KDM5B inh: inactive

How did CCn1ccc(C(=O)N2CCCn3cc(-c4cccc(C#N)c4)nc32)n1 do in these assays?
HEK293 viab: inactive; KDM5B inh: inconclusive; SNCA expr inhib: inactive; IP6K1 inhibitor: inactive

What do the screens show for `COc1nc2nc(CCc3ccccc3)n(C)c2cc1-c1cccc(CO)c1`?
HEK293 viab: inactive; KDM5B inh: 35µM; SNCA expr inhib: inactive; IP6K1 inhibitor: inactive

Results for CC(=O)N[C@@H]1[C@H](O[C@@H]2c3ccc(c(Cl)c3)Oc3cc4cc(c3O[C@H]3O[C@H](CO)[C@@H](O)[C@H](O)[C@H]3NC(=O)CCCCCCCC(C)C)Oc3ccc(cc3Cl)C[C@H]3NC(=O)[C@H](N)c5ccc(O)c(c5)Oc5cc(O)cc(c5)[C@H](NC3=O)C(=O)N[C@H]4C(=O)N[C@H]3C(=O)N[C@@H]2C(=O)N[C@@H](C(=O)O)c2cc(O)cc(O[C@H]4O[C@H](CO)[C@@H](O)[C@H](O)[C@H]4O)c2-c2cc3ccc2O)O[C@H](CO)[C@@H](O)[C@@H]1O ?
HEK293 viab: inactive; SNCA expr inhib: inactive

What do the screens show for `CCCc1noc(-c2cccn3c(CNC(=O)CCc4ccccc4)nnc23)n1`?
HEK293 viab: inactive; KDM5B inh: 17.8µM; SNCA expr inhib: inactive; IP6K1 inhibitor: inactive

How did COCCNc1ncccc1-c1noc([C@@H]2CCCN2Cc2ccc(C(=O)O)cc2)n1 do in these assays?
HEK293 viab: inactive; KDM5B inh: 35µM; SNCA expr inhib: inactive; IP6K1 inhibitor: inactive

How did c1ccc(-c2nnc3ccc(NC4CCC4)nn23)nc1 do in these assays?
HEK293 viab: inactive; KDM5B inh: inconclusive; SNCA expr inhib: inactive; IP6K1 inhibitor: inactive

What do the screens show for `CC(C)(C)c1nnc([C@H]2CCN(Cc3cnc4ccccc4c3)C2)o1`?
HEK293 viab: inactive; KDM5B inh: 35µM; SNCA expr inhib: inactive; IP6K1 inhibitor: inactive

What do the screens show for `Cc1cccc(N2CCN(C(=O)C3CCN(C(=O)C4CC4)CC3)CC2)n1`?
HEK293 viab: inactive; KDM5B inh: 22.4µM; SNCA expr inhib: inactive; IP6K1 inhibitor: inactive

How did O=C(NCc1nnc2c(-c3nc(C4CC4)no3)cccn12)c1ccc(F)cc1Cl do in these assays?
HEK293 viab: inactive; KDM5B inh: 20µM; SNCA expr inhib: inactive; IP6K1 inhibitor: inactive

How did COc1ccccc1CNC(=O)C1CCCN(c2nccc(Nc3ccccc3OC)n2)C1 (stereo not drawn) do in these assays?
HEK293 viab: inactive[12.5 µM]; SNCA expr inhib: inactive; IP6K1 inhibitor: inactive

How did CN(C)c1ccc(NC(=O)c2ccc3ccccc3c2)cc1 do in these assays?
KDM5B inh: inactive

What do the screens show for `COC(=O)c1c(SC)nc2ccccc2c1OCc1cc(C)ccc1C`?
HEK293 viab: inactive; KDM5B inh: inactive; SNCA expr inhib: inconclusive; IP6K1 inhibitor: inactive

What do the screens show for `N#Cc1ccccc1CN1CCCCCCNC(=O)[C@@H]2C[C@@H](C(=O)N3CCc4ccccc4C3)C[C@@H]21`?
HEK293 viab: inconclusive; KDM5B inh: 20µM; SNCA expr inhib: inconclusive; IP6K1 inhibitor: inactive

How did CCOCc1cc(C(=O)O)ccc1OC do in these assays?
KDM5B inh: inactive

What do the screens show for `CC(=O)Nc1ccc(-c2c(-c3cccc(C)c3)nn(-c3ccc(F)cc3)c2OC(C)=O)cc1`?
HEK293 viab: inactive; KDM5B inh: 25µM; SNCA expr inhib: inactive; IP6K1 inhibitor: inactive

What do the screens show for `CN(c1ccccc1)c1ccc2nnc(-c3cc(C(=O)NCC4CCCO4)ccn3)n2n1` (stereo not drawn)?
HEK293 viab: inactive; KDM5B inh: inactive; SNCA expr inhib: inactive; IP6K1 inhibitor: inactive

What do the screens show for `O=C(O)/C=C/c1ccc(F)cc1`?
KDM5B inh: inactive

Results for COc1cccc(-c2ccnc3nc(CC(C)C)nn23)c1 ?
HEK293 viab: inactive; KDM5B inh: 25µM; SNCA expr inhib: inactive; IP6K1 inhibitor: inactive

Results for COc1ccc(OC)c(CN2CCNc3cnc(OCc4cccnc4)cc3C2)c1 ?
HEK293 viab: inactive; KDM5B inh: 40µM; SNCA expr inhib: inactive; IP6K1 inhibitor: inactive

Results for O=C(c1ccc(Br)s1)N(Cc1cccnc1)c1nc2c(F)cccc2s1 ?
KDM5B inh: inactive

How did CCCCNC(=O)c1cc(NC(=O)CC)cc2nc(C)ccc12 do in these assays?
HEK293 viab: inactive; KDM5B inh: 25µM; SNCA expr inhib: inactive; IP6K1 inhibitor: inactive

How did Fc1cccc(CN2CCNc3cnc(OCc4cccnc4)cc3C2)c1 do in these assays?
HEK293 viab: inactive; KDM5B inh: inconclusive; SNCA expr inhib: inactive; IP6K1 inhibitor: inactive

How did CCN(CC)c1ccc(C(=O)NCc2nnc3ccc(-c4ccc(C)cc4)nn23)cc1 do in these assays?
HEK293 viab: inactive; KDM5B inh: inactive; SNCA expr inhib: inactive; IP6K1 inhibitor: inactive

How did COc1cccc(C2C3=C(CC(C)(C)CC3=O)Nc3ccccc3N2C(=O)C(F)(F)F)c1OC (stereo not drawn) do in these assays?
KDM5B inh: inactive

Results for COCCn1c(=O)c2c(n1Cc1ccccc1)CN(Cc1cccc(C)n1)CC2 ?
HEK293 viab: inactive; KDM5B inh: 35.5µM; SNCA expr inhib: inactive; IP6K1 inhibitor: inactive

What do the screens show for `Cn1cc(CN2CCN(c3cnccn3)CC2)c(-c2ccc(C3CCCCC3)cc2)n1`?
HEK293 viab: inactive; KDM5B inh: 28µM; SNCA expr inhib: inactive; IP6K1 inhibitor: inactive

What do the screens show for `COc1cc(NC(=O)N2CC(C)Oc3ccc(Cl)cc32)cc(OC)c1OC` (stereo not drawn)?
KDM5B inh: inactive

What do the screens show for `COc1cccc(-c2ccnc(-c3nnc(C)n3Cc3ccccc3)c2)c1`?
HEK293 viab: inactive; KDM5B inh: 35.5µM; SNCA expr inhib: inactive; IP6K1 inhibitor: inactive

How did CCc1ccc(NC(=O)c2nc3ccccc3nc2N(CC)CC)cc1 do in these assays?
KDM5B inh: inactive

What do the screens show for `Cc1ncc(-c2ccc(S(=O)(=O)Nc3ccccc3C)cc2)o1`?
KDM5B inh: inactive

Results for Cc1cccc(CNC(=O)Cc2ccc(N(Cc3ccc(F)cc3)C(=O)c3ccco3)cc2)c1 ?
HEK293 viab: inactive; KDM5B inh: inconclusive; SNCA expr inhib: inactive; IP6K1 inhibitor: inactive

Results for CCOc1ccccc1CNC(=O)c1cc(NC(C)=O)cc2nc(C)ccc12 ?
HEK293 viab: inactive; KDM5B inh: 14µM; SNCA expr inhib: inactive; IP6K1 inhibitor: inactive

Results for CNC(=O)c1cc(-c2ccccc2OC)cc2c1OCCN2Cc1cccnc1 ?
HEK293 viab: inactive; KDM5B inh: 28µM; SNCA expr inhib: inactive; IP6K1 inhibitor: inactive

Results for COc1ccc(S(=O)(=O)N2C[C@@H]3C[C@H](C2)c2ccc(-c4cccc(C(F)(F)F)c4)c(=O)n2C3)cc1 ?
HEK293 viab: inactive; KDM5B inh: 32µM; SNCA expr inhib: inactive; IP6K1 inhibitor: inactive
